# Measurements: PubChem BioAssay (NCATS)
# “And” between values parts separate entries of the source, which are not always exact repeats. Identical values can stand only once. Inconclusive results are not listed. The source made the active and inactive calls. Calls follow the shape of the dose curve; as a rule, active = well fitted curve in the direction sought with a large enough effect in the signal ratio, with a control signal flat; inconclusive = small, poorly fitted or top-dose-only effect, or a change in a side signal; inactive = no such curve, though single readings can be large or run the other way; the % refers to the signal ratio.
# Molecular target: Glucocorticoid receptor (Homo sapiens) (UniProt P04150)
# Assay: qHTS assay for small molecule agonists of glucocorticoid receptor signaling (AID 588532)
# Details: HeLa MMTV-bla, beta-lactamase ratio, agonist, 18 h; activation: active compounds read high, percent of dexamethasone control, DMSO zero
# Source text: NIH Chemical Genomics Center [NCGC] U.S. Environmental Protection Agency [EPA] National Institutes of Environmental Health Sciences [NIEHS] National Toxicology Program [NTP] NCGC Assay Overview The Glucocorticoid receptor (GR), a nuclear receptor subfamily member and its natural ligands includes […] etc. The GR is a validated drug target for inflammation. GR ligands such as dexamethasone are clinically available as anti-inflammatory drugs. Glucocorticoids implicate role in carbohydrate, protein and lipid metabolisms and programmed cell death. They are also a component of many chemotherapy regimens for the treatment of leukemias, lymphomas, and myelomas because of their role in the induction of apoptosis.
# NCGC Assay Protocol Summary Using a beta-lactamase reporter-gene under control of glucocorticoid response element (GRE), a cell-based assay [CellSensor MMTV-bla HeLa cell line assay developed by Invitrogen] was used to measure GR ligands signaling. CellSensor MMTV-bla HeLa cells were used with assay medium containing 1% charcoal/dextran treated FBS, 0.1 mM NEAA, 1 mM sodium pyruvate and 25mM HEPES. The assay was performed in clear bottom black Greiner 1536-well plates. Dexamethasone and Mifepristine were used in the screen as agonist and antagonist positive controls respectively. Library compounds were measured for their ability to stimulate the reporter gene activity. Compounds were screened in a titration series in 1536-well format. The fluorescence intensity (405 nm excitation, 460/530 nm emission) was measured using an EnVision plate reader. Data was normalized relative to Dexamethasone control (0.1 uM, 100%), and DMSO only wells (basal, 0%). Concentration-response titration points for each compound were fitted to the Hill equation yielding concentrations of half-maximal stimulation (EC50) and maximal response (efficacy) values. qHTS protocol for GR beta-lactamase assay in agonist mode [Step] [Parameter] [Value] [Description] 1. Reagent; 6 uL; 1500 cells/well 2. Incubation; 37 C for 3-5 hrs 3. Compounds; 23 nL; 0.59 nM to 92 uM 4. Controls (Dexamethasone); 23 nL, - One column with dose response, start 4.6uM, 1:3 dilutions in duplicates - Final concentrations of 0.1 uM and 2 nM in two columns 5. Incubation; 37 C for 18 hrs 6. Detection reagent; 1 uL of CCF4-dye 7. Incubation; RT for 2 hrs 8. Detection; Fluorescence; Envision plate reader
# Sequence of Glucocorticoid receptor (Homo sapiens) (P04150 whole entry, looked up): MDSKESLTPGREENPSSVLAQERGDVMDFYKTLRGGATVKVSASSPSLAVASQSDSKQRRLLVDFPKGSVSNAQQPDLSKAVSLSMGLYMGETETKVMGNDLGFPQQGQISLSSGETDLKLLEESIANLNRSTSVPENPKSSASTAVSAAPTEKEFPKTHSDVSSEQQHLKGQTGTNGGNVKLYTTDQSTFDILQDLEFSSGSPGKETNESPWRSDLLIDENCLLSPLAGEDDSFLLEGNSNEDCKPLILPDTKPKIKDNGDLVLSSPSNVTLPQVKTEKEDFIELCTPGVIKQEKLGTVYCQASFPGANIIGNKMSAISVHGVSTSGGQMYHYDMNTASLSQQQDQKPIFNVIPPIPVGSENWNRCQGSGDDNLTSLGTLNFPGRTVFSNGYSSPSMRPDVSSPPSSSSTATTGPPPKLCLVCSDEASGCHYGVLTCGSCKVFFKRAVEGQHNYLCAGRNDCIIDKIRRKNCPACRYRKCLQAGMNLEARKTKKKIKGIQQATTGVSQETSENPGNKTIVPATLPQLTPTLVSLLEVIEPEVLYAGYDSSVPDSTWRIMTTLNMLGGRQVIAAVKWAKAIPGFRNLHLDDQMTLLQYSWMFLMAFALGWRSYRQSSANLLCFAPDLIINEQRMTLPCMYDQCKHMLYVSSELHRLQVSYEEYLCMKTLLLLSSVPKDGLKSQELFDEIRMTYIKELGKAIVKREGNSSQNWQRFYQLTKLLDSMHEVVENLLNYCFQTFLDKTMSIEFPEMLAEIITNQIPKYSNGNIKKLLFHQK
row,SMILES,activation
1,CCCCCCCCCCCCCCC(Br)C(=O)O (stereo not given),-1.04% (inactive)
2,CCCCN(CC)C(=O)SCCC,4.14% (inactive)
3,CCN(CC)C(=O)SCc1ccc(Cl)cc1,-4.08% (inactive)
4,O=[N+]([O-])c1ccc(Cl)c([N+](=O)[O-])c1,0.437% (inactive)
5,CCS(=O)(=O)c1cccnc1S(=O)(=O)NC(=O)Nc1nc(OC)cc(OC)n1,-0.845% (inactive)
6,Nc1cnn(-c2ccccc2)c(=O)c1Cl,-1.22% (inactive)
7,N#CN=C1SCCN1Cc1ccc(Cl)nc1,0.0374% (inactive)
8,CS/C(C)=N/OC(=O)N(C)SN(C)C(=O)O/N=C(\C)SC,10.5% (inactive)
9,Clc1ccc(C(Cl)(Cl)Cl)cc1,0.824% (inactive)
10,ClC1=C(Cl)C2(Cl)C3C(Cl)C(Cl)CC3C1(Cl)C2(Cl)Cl (stereo not given),17.3% (inactive)
11,CC(C)(C)OOC(C)(C)c1ccc(C(C)(C)OOC(C)(C)C)cc1,-6.76% (inactive)
12,Clc1ccc([C@]2(Cn3cncn3)C[C@H](Br)CO2)c(Cl)c1,-7.37% (inactive) and -0.86% (inactive)
13,O=C(Nc1ccccc1)Nc1ccnc(Cl)c1,-0.972% (inactive)
14,CCNP(=S)(OC)O/C(C)=C/C(=O)OC(C)C (stereo not given),-6.1% (inactive)
15,CCOP(=O)(OCC)SCS(=O)(=O)C(C)(C)C,-1.34% (inactive)
16,C#CCN1C(=O)COc2cc(F)c(N3C(=O)C4=C(CCCC4)C3=O)cc21,-6.94% (inactive)
17,CC(C)C1(C)N=C(c2nc3ccccc3cc2C(=O)O)NC1=O (stereo not given),2.3% (inactive)
18,Oc1ccc(C2(c3ccc(O)cc3)c3ccccc3-c3ccccc32)cc1,-14.6% (inactive)
19,CCC[CH2][Sn]([CH2]CCC)([CH2]CCC)[O][Sn]([CH2]CCC)([CH2]CCC)[CH2]CCC,3.22% (inactive)
20,FC(F)(F)c1ccc(Cl)cc1,4.86% (inactive)

row,SMILES,activation
1,CNC(=O)Oc1cccc2c1OC(C)(C)C2O (stereo not given),12.4% (inactive)
2,CCc1cnc(C2=NC(C)(C(C)C)C(=O)N2)c(C(=O)O)c1 (stereo not given),-7.69% (inactive)
3,COc1nc(C)nc(NC(=O)NS(=O)(=O)c2ccccc2Cl)n1,-6.7% (inactive)
4,CCCOCC(=Nc1ccc(Cl)cc1C(F)(F)F)n1ccnc1,-3.28% (inactive)
5,CCC(C)(C)c1cc(-n2nc3ccccc3n2)c(O)c(C(C)(C)CC)c1,2.15% (inactive)
6,CCOC(=O)COc1cc(-c2nn(C)c(OC(F)F)c2Cl)c(F)cc1Cl,-3.65% (inactive)
7,O=c1[nH]c2ccccc2c(=O)o1,-0.7% (inactive)
8,CCOP(=O)(SC(C)CC)SC(C)CC (stereo not given),-2.32% (inactive)
9,CCOP(=S)(OCC)SCn1nnc2ccccc2c1=O,9.79% (inactive)
10,CCc1ccc(C(=O)NN(C(=O)c2cc(C)cc(C)c2)C(C)(C)C)cc1,-6.89% (inactive)
11,CCOP(=O)(OCC)Oc1ccc2c(C)c(Cl)c(=O)oc2c1,-3.39% (inactive)
12,CS(=O)(=O)c1cc(C(F)(F)F)ccc1C(=O)c1cnoc1C1CC1,11.4% (inactive)
13,O=[N+]([O-])c1ccc2ccc3cccc4ccc1c2c34,-22% (inactive)
14,CCCCC(CC)CO[N+](=O)[O-] (stereo not given),-6.71% (inactive)
15,CCOc1nc(F)cc2nc(S(=O)(=O)Nc3c(Cl)cccc3Cl)nn12,0.859% (inactive)
16,c1ccc2c(c1)oc1ccccc12,0.193% (inactive)
17,CCOC(=O)C(Cl)Cc1cc(-n2nc(C)n(C(F)F)c2=O)c(F)cc1Cl (stereo not given),-0.667% (inactive)
18,Nc1cccc(Cl)c1Cl,0.21% (inactive)
19,CCOP(=O)(OCC)Oc1nc(Cl)c(Cl)cc1Cl,-1.13% (inactive)
20,O=S(=O)(c1ccc(Cl)cc1)c1cc(Cl)c(Cl)cc1Cl,0.889% (inactive)
